The record followed here is PubChem BioAssay AID624172 (National Center for Advancing Translational Sciences (NCATS), 2012).

Molecules are shown by their SMILES. Out of some 380,000 compounds screened, about 25 (0.007%) were called active. Calls come from the whole dose curve; as a rule, active = well fitted activation curve with a large enough effect; inconclusive = small, poorly fitted or top-dose-only effect; inactive = no such curve, though single readings can be large or run the other way. Not all results are given here. Square brackets hold non-standard residues; d marks the D form. Side chains are listed from the residue outwards. Peptide text beside a SMILES is read from it. * marks the point of attachment. X1 = CCC(C)C(N)C1=NC(C(=O)*)CS1; Orn = NCCC[CH](N)C(=O)O

Chain of Glucagon-like peptide 1 receptor (Homo sapiens) (P43220 whole entry, looked up): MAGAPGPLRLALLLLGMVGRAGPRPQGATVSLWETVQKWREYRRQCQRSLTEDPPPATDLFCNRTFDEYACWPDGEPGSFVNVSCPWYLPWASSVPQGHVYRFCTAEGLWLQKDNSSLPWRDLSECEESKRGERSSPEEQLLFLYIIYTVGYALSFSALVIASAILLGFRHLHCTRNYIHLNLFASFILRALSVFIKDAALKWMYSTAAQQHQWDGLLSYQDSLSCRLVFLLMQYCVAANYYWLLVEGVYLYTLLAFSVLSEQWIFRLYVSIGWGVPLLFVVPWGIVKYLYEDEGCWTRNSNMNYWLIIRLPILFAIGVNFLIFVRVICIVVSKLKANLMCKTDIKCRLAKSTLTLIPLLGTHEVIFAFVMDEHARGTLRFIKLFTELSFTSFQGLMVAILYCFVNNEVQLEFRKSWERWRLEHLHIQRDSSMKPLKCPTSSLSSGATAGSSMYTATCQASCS

The target of the experiment is Glucagon-like peptide 1 receptor (Homo sapiens) (UniProt P43220). The experiment is described as follows: qHTS of GLP-1 Receptor Agonists. The conditions noted are these: HEK293 GLP-1R CRE-luciferase, luminescence, 4-6 h, cells express a hypersensitive GLP-1R form; series mostly up to 45.6 µM. From the text:
The overall goal of this project was to develop a novel assay for discovering small molecule ligands for class B1 G protein-coupled receptors (GPCRs). Very few agonists (or inverse agonists) with generally weak activity for this entire group of physiologically important receptors are known to date. To establish proof-of-principle that this critical bottleneck can be overcome with a suitable screening approach, our studies focused on the class B1 receptor for glucagon-like peptide-1 (GLP-1R), a potential therapeutic target for diabetes and neurodegenerative disease.
The assay was developed in a "mix and measure" format using a cell-based functional readout. Toward this goal, stably transfected HEK293 cell clones were established that co-express (i) a cAMP-responsive luciferase reporter gene, and (ii) GLP-1Rs that upon ligand interaction either stimulate (agonists) or inhibit (inverse agonists) luciferase activity. In different cell lines to be used for screening, expressed GLP-1Rs are specifically optimized for high sensitivity detection of either weak agonists (hypersensitive receptor) or inverse agonists (constitutively active receptor mutant). In addition, control cell lines were developed that express either the cAMP-responsive reporter gene without recombinant GLP-1Rs (enabling initial exclusion of GLP-1R independent effects of candidate probes), or the reporter gene together with wild type GLP-1Rs (for confirmation of probe activity at this receptor), or the reporter gene in combination with the constitutively active orphan receptor GPR119 (enabling initial exclusion of GLP-1R independent inhibitory effects of candidate inverse agonists).
To that end, this assay was optimized for 1536-well format and screened against the MLSMR.
NIH Molecular Libraries Probe Production Network [MLPCN]
NIH Chemical Genomics Center [NCGC]
PI Name: Martin Beinborn, Tufts Medical Center
In a white solid 1536-well plate, 6 uL of cells are dispensed in DMEM without phenol red, 10% Nu serum, and 1% pen-strep medium. The plates are then incubated for 12 hours at 37 deg C at 5% CO2 before 23 nL of compounds are added. After a 4-6 hr incubation at37 deg C and 5% CO2, 3 uL of detection reagent are added and after a 12 min incubation at RT, a luminescent read is obtained on the ViewLux.
For orientation: qHTS replaces the single test concentration by a dilution series.
`COc1cccc(CNC(=O)c2ccc3c(Cl)c4c(nc3c2)CCCC4)c1`: the compound was classed as inactive.
`COc1cccc(C(=O)NC2(C(F)(F)F)C(=O)Nc3c2c(=O)[nH]c(=O)n3-c2ccc(C)cc2)c1` (configuration not stated): the outcome was inactive.
Turning to `Cc1ccc(C)c(N2CCN(C(=O)CN3C(=O)COc4ccc(S(=O)(=O)N5CCCCCC5)cc43)CC2)c1`, the compound was classed as inactive.
`CCn1cc(C(=O)N(C)Cc2ccccc2)c(=O)c2cc(S(=O)(=O)N3CCCCCC3)ccc21`: the result was inactive.
Consider `Cc1cccc(Cc2c(C)nc3nc(SCc4ccccc4Cl)nn3c2C)c1`, for which the compound was called inactive.
The result for `Oc1ccccc1-c1nc2ccc(Cl)cn2c1Nc1ccc2c(c1)OCCO2` reads “inactive”; that for `COc1cc(C(=O)Nc2ccc(OCc3cc(=O)n4cc(C)sc4n3)cc2)cc(OC)c1OC`, “inactive”; that for `COc1ccc(NC(=O)C2CCCN(S(=O)(=O)c3cccc4nonc34)C2)cc1Cl` (configuration not stated), “inactive”.
`CCC(C)[C@@H](N)C(=O)O` (some centres not stated): the compound was called inactive.
As for `CCCc1c2oc(C(=O)O)cc(=O)c2cc2c(=O)cc(C(=O)O)n(CC)c12`, the call was inactive.
In the case of `CCCCCCCCCCCCCCCCO`, the compound was classed as inactive.
The result for `O=S(O)CNc1ccc(S(=O)(=O)c2ccc(NCS(=O)O)cc2)cc1` reads “inactive”; that for `CCCN(CC)[C@@H](CC)C(=O)Nc1c(C)cccc1C`, “inactive”.
Consider `CN1CC(O)c2cc(N=NC(N)=O)c(O)cc21` (configuration not stated), for which the call was inactive.
In the case of `O=C(Cn1nc(C(F)(F)F)c2c1CCCC2)Nc1ccc(Cl)cc1`, the result was inactive.
In the case of `CCOc1ccc(OCC)c(NC(=O)CN(c2ccc(C)cc2)S(=O)(=O)c2c(C)n[nH]c2C)c1`, the call was inactive.
The result for `CCOC(=O)c1ccc(NC2=CC(c3ccc(OCC)cc3)N(c3ccc(C(=O)OCC)cc3)C2=O)cc1` (configuration not stated) reads “inactive”; that for `CN(Cc1ccccc1)c1ncnc2onc(-c3ccc(F)cc3)c12`, “inactive”.
For `O=C(Nc1ccc(O)cc1)c1ccccc1O` the value was “inactive”; for `O=P(O)(O)OC[C@H](O)CO`, “inactive”; for `COc1cccc(NC(=O)C2CCN(c3cc(C)nc4c(-c5ccc(Cl)cc5)c(C)nn34)CC2)c1`, “inactive”.
On to `COC(=O)CC1Oc2ccccc2-n2cc(-c3ccccc3)nc21` (configuration not stated), for which the compound was classed as inactive.
In the case of `CCOC(=O)c1cccc(NS(=O)(=O)c2cn(C)c(C)n2)c1`, the compound was classed as inactive.
For `CCOc1ccc(N(CC)C(=O)C2CCN(S(=O)(=O)c3cccc4nonc34)CC2)cc1` the value was “inactive”; for `COc1ccnc(C[S@@](=O)[C@@H]2Nc3ccc(OC(F)F)cc3N2)c1OC`, “inactive”.
For `O=C(Nc1c(-c2ccc(F)cc2)nc2ccccn12)c1cccc(F)c1` the value was “inactive”.
`CC1(C)OC2CO[C@]3(COS(N)(=O)=O)OC(C)(C)OC3C2O1` (some centres not stated): the compound was classed as inactive.
On to `COC(=O)c1scc(-c2ccccc2)c1S(=O)(=O)Nc1ccccc1`, for which the compound was classed as inactive.
The result for `COc1ccc(C)cc1NC(=O)C(=O)NCCc1sc(-c2cccc(C)c2)nc1C` reads “inactive”; that for `COc1ccc(-c2noc(CCC(=O)N(C)c3ccccc3C)n2)cc1`, “inactive”.
`C/C=C/C=N/NC(=O)c1ccncc1`: the compound was called inactive.
For `COc1ccc2cc(CNc3ccc(OC)c(OC)c3)c(=O)n(CC(=O)Nc3ccccc3F)c2c1`, the compound was classed as inactive.
Take `COc1cc2[nH]c(C)c(CCN3CCN(c4ccccc4)CC3)c2cc1OC`: the compound was called inactive.
As for `COC(=O)C1=C(c2ccccc2)c2ccccc2S(=O)(=O)N1CC(=O)Nc1ccccc1C(F)(F)F`, the compound was classed as inactive.
Regarding `COc1cc(C(CC(=O)NCCC(C)C)N2Cc3ccccc3C2=O)cc(OC)c1OC` (configuration not stated), the result was inactive.
`CC1(C)[C@H](O[C@H]2O[C@H](C(=O)O)[C@@H](O)[C@H](O)[C@H]2O[C@@H]2O[C@H](C(=O)O)[C@@H](O)[C@H](O)[C@H]2O)CC[C@@]2(C)[C@H]1CC[C@]1(C)[C@H]2C(=O)C=C2[C@H]3C[C@@](C)(C(=O)O)CC[C@]3(C)CC[C@]21C`: the compound was called inactive.
On to `CCc1cccc(NC(=O)CSc2nccn2C)c1`, for which the compound was classed as inactive.
In the case of `CO[C@H]1C[C@@H](O[C@@H]2[C@@H](C)O[C@@H](O[C@@H]3/C(C)=C/CC4C[C@@H](C[C@]5(C=C[C@@H](C)[C@H](C6CCCCC6)O5)O4)OC(=O)[C@@H]4C=C(C)[C@@H](O)[C@H]5OC/C(=C\C=C\[C@@H]3C)[C@]54O)C[C@H]2OC)O[C@@H](C)[C@@H]1O`, the result was inactive.
`CCC(C)C(N)C1=NC(C(=O)NC(CC(C)C)C(=O)NC(CCC(=O)O)C(=O)NC(C(=O)NCCCCC2NC(=O)C(CC(N)=O)NC(=O)C(CC(=O)O)NC(=O)C(Cc3cnc[nH]3)NC(=O)C(Cc3ccccc3)NC(=O)C(C(C)CC)NC(=O)C(CCCN)NC2=O)C(C)CC)CS1` (stereo not drawn) (cyclo(DNK([Ile-Glu-Leu-X1])[Orn]IFH); configuration not given here): the call was inactive.
The result for `COc1ccc(Cl)cc1NC(=O)Cn1c(=O)c2ccccc2n2nncc12` reads “inactive”; that for `Cc1ccc(CNC(=O)Cn2c(=O)ccc3cc(S(=O)(=O)N4CCCC4)ccc32)cc1`, “inactive”.
In the case of `CCc1ccccc1NC(=O)Cn1c(=O)n(-c2cccc(C)c2)c(=O)c2c1c1cc(OC)ccc1n2C`, the result was inactive.
For the compound `CCOc1ccc(NS(=O)(=O)c2ccc(N)cc2)nn1`, the compound was classed as inactive.
On to `Cc1ccc(-c2nnc(SCc3ccccc3C)o2)cc1`, for which the compound was called inactive.
Regarding `O=C(/C=C/c1cccc(F)c1)NC1CC1`, the result was inactive.
The result for `CCOC(=O)c1ccccc1NC(=O)CCc1c(C)nc2c(c1C)c(=O)n(C)c(=O)n2C` reads “inactive”; that for `Cc1cc(C)cc(NC(=O)Cn2c(=O)c3ccccc3n3nncc23)c1`, “inactive”; that for `FCOC(C(F)(F)F)C(F)(F)F`, “inactive”.
Regarding `COc1ccccc1N1CCN(c2ncnc3onc(-c4ccc(F)cc4)c23)CC1`, the compound was classed as inactive.
Consider `Cc1ccc(C)c(N2CCN(S(=O)(=O)c3ccc4c(c3)C(C(C)C)C(=O)N4)CC2)c1` (configuration not stated), for which the compound was called inactive.
For `NCCCCC(N)C(=O)O` (configuration not stated), the call was inactive.
For the compound `Cn1c(=O)nc2n(-c3ccc(Br)cc3)c3cccc(Cl)c3cc-2c1=O`, the call was inactive.
As to `Cc1ccc(-n2nnnc2CNC(=O)c2ccccc2C)cc1C`, the compound was classed as inactive.
In the case of `COc1ccc(NC(=O)Cn2c(=O)n(Cc3ccc(C(=O)NCc4ccccc4Cl)cc3)c(=O)c3ccccc32)cc1`, the result was inactive.
Take `Cc1cccc(NC(=O)CSc2nc3c([nH]c4ccccc43)c(=O)n2-c2cc(C)cc(C)c2)c1`: the compound was called inactive.
Consider `CC1(C)OC2CC(=O)OC[C@@]23C1CC(=O)[C@]1(C)C3CC[C@@]2(C)C(c3ccoc3)OC(=O)C3O[C@@]321` (some centres not stated), for which the compound was called inactive.
In the case of `Cc1ccc(C(=O)CSc2nc(-c3ccccc3)nc3c2CCCC3)c(C)c1`, the result was inactive.
